Source: PubChem (several laboratories)
Sampled rows, rich in hits. Any-hit rate of the full collection: about 1.6%.
eIF4H inh: human eIF4H binding inhibitors, primary screen, translation initiation inhibitor project, biochemical, uHTS, fluorescence polarization. AID 2012, 2009. 290,000 tested, 0.94% active. eIF4H fluorescence polarization binding assay. Eukaryotic translation initiation factor 4H (Homo sapiens), Q15056. inhibition, % at 35 µM;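 also: calls also rest on retests at 20 µM and on dose response follow-up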
PABP FP inh: PABP poly(A) RNA binding inhibitors, primary screen, biochemical, fluorescence polarization, uHTS; AID 2014, 2009; 290,000 tested, 1% active; inhibition, % at 35 µM;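 also: calls also rest on retests at 20 µM and on dose response follow-up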
PERK inh: block of dimerizer-induced PERK translation repression, primary screen, PERK inhibitor project, CHO PERK-DD cells, SEAP luminescence, HTS; CHO PERK-DD fusion, SEAP luminescence translation reporter; inhibition, % at 5.6 µM; 220,000 tested, 0.17% active;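 active = inhibition above the mean inhibition of all tested compounds plus 3 SD, set separately per screening campaign, cut at about 2.9% in these data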;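 also: PERK kinase domain activated by AP20187 dimerizer at 100 nM; 0% = DMSO with dimerizer and 100% = rapamycin at 8.4 µM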
Target sequence (Q9NZJ5 whole entry, looked up, the tested form may be a part): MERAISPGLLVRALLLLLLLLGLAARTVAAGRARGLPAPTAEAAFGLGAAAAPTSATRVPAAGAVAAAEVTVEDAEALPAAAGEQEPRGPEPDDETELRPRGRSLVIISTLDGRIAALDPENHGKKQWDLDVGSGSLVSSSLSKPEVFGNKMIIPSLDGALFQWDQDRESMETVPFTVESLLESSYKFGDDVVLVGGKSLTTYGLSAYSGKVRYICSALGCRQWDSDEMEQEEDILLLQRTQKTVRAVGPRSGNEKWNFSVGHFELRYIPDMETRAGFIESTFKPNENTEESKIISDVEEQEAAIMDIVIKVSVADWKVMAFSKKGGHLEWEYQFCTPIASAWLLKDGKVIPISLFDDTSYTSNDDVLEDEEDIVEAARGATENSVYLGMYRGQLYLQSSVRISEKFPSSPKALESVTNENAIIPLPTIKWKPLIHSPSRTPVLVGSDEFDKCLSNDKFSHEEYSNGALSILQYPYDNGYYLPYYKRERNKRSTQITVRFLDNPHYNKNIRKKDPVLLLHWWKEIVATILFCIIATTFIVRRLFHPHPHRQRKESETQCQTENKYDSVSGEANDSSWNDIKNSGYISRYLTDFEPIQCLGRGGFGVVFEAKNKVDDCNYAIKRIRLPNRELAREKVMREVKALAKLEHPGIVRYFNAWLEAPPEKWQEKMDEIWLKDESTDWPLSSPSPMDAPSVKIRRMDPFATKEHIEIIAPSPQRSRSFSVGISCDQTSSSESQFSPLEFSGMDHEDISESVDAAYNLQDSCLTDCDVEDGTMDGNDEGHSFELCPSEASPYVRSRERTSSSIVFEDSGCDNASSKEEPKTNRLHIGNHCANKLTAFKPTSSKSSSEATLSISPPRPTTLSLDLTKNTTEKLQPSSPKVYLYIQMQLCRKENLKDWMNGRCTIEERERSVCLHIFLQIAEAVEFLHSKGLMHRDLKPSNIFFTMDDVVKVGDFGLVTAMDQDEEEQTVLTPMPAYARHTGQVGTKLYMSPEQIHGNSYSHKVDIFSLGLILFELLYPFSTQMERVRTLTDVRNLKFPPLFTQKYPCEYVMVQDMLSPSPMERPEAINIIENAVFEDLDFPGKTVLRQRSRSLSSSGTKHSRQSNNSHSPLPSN
eIF4E-4G inh: eIF4E–eIF4G protein interaction inhibitors, primary screen, biochemical, uHTS, TR-FRET, eIF4GI fragment; TR-FRET eIF4E-eIF4GI(517-606) binding, 2 h; inhibition, % at 21.7 µM; AID 782, 2007; 220,000 tested, 0.37% active; Eukaryotic translation initiation factor 4E (Mus musculus) + Eukaryotic translation …;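 active = inhibition above about 30%, limit read from the data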;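 also: 0% = full FRET control wells and 100% = background wells lacking eIF4GI fragment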
MLLE-PAM2 inh: inhibitors of PABP1 MLLE–PAM2 peptide binding, primary screen, biochemical, fluorescence polarization, FITC-PAM2, GST-MLLE; Polyadenylate-binding protein 1 (Homo sapiens), P11940; inhibition, % at 20 µM; 360,000 tested, 0.36% active; AID 588489, 2011; in the data active = inhibition above about 35%, passing the limit was not always enough;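 also: plate controls were DMSO wells with GST-MLLE for no effect and wells lacking GST-MLLE protein for full effect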
Active calls of the source: *; [ ] = remark or other dose. Unless noted, no rule for the calls is given here.

How did CCCN(CC(=O)Nc1ccccc1OC)C(=O)c1cnc(Cl)c(Cl)c1 do in these assays?
eIF4H inh: -10; PABP FP inh: -10; MLLE-PAM2 inh: 11

How did O=C1N(Cc2cccc(Cl)c2)C[C@@H]2C[C@@H](c3cccc4ncccc34)N3CCC[C@@]123 do in these assays?
eIF4H inh: 2; PABP FP inh: 2; PERK inh: 0; eIF4E-4G inh: 0; MLLE-PAM2 inh: 13

How did Cn1c(=O)[nH]c(=O)c2c1nc(Br)n2CCC(=O)c1ccccc1 do in these assays?
eIF4H inh: -2; PABP FP inh: 3; PERK inh: 1; eIF4E-4G inh: 3; MLLE-PAM2 inh: -4

How did COc1ccc(S(=O)(=O)Nc2cc(Sc3ncn[nH]3)c(O)c3ccccc23)cc1 do in these assays?
eIF4H inh: -5; PABP FP inh: 13; PERK inh: -1; eIF4E-4G inh: 46*[fluorescence artefact?]

What do the screens show for `O=C(Nc1cccc([N+](=O)[O-])c1)c1cccc(C(=O)Nc2cccc([N+](=O)[O-])c2)c1`?
eIF4H inh: 9; PABP FP inh: -25; PERK inh: 1; eIF4E-4G inh: 35*; MLLE-PAM2 inh: -1

What do the screens show for `O=C(NC1=NCCS1)c1cccs1`?
eIF4H inh: 2; PABP FP inh: 28; PERK inh: 2; eIF4E-4G inh: 1; MLLE-PAM2 inh: 44*

How did CC1CCC(C(C)C)C(OCC(O)C[N+]2(C)CCCCC2)C1 (stereo not drawn) do in these assays?
eIF4H inh: 3; PABP FP inh: 59*; PERK inh: 1; eIF4E-4G inh: 4; MLLE-PAM2 inh: -108

Results for CC(C)Cn1c(N)c(C(=O)COC(=O)c2cc(C3CC3)nc3ccccc23)c(=O)n(C)c1=O ?
eIF4H inh: -12; PABP FP inh: 118*; PERK inh: 0; eIF4E-4G inh: 2

What do the screens show for `O=C(Cc1ccc(Cl)cc1)OCc1nnc(-c2ccccc2)o1`?
eIF4H inh: -1; PABP FP inh: -5; PERK inh: 1; eIF4E-4G inh: 88*; MLLE-PAM2 inh: -11

Results for Oc1ccc(/C=N/N=C/c2ccc(O)c(O)c2)cc1O ?
eIF4H inh: 1; PABP FP inh: 19; MLLE-PAM2 inh: -6

Results for CC1Cc2ccccc2N1C(=S)NC(=O)c1ccco1 (stereo not drawn) ?
eIF4H inh: 2.5*; PABP FP inh: 68*; PERK inh: 0; eIF4E-4G inh: 1; MLLE-PAM2 inh: 5

Results for CN(C)c1cccc(C(=O)NNC(=O)NC2CCCCC2)c1 ?
eIF4H inh: -4; PABP FP inh: 5; PERK inh: 0; eIF4E-4G inh: 3; MLLE-PAM2 inh: 1

What do the screens show for `O=C1CS/C(=N\N=C\c2ccco2)N1c1ccccc1`?
eIF4H inh: 85*; PABP FP inh: 32*; PERK inh: -2; eIF4E-4G inh: 10; MLLE-PAM2 inh: -24

What do the screens show for `CC(=O)c1ccc2c(c1)C1C=CCC1C(c1cc3c(cc1Br)OCO3)N2` (stereo not drawn)?
MLLE-PAM2 inh: 0

What do the screens show for `CCOC(=O)C(C)n1ncn2cccc2c1=O` (stereo not drawn)?
eIF4H inh: 1; PABP FP inh: -1; PERK inh: 0; eIF4E-4G inh: 43*[fluorescence artefact?]; MLLE-PAM2 inh: -7

What do the screens show for `CC(=O)Nc1ccc2c(COC(=O)CC3Sc4ccccc4NC3=O)cc(=O)oc2c1` (stereo not drawn)?
eIF4H inh: inconclusive; PABP FP inh: 87*; PERK inh: 1; eIF4E-4G inh: 9; MLLE-PAM2 inh: -70

Results for CCCn1c(=C(C#N)C#N)s/c(=C2\C=Cc3ccccc3N2CC)c1=O ?
eIF4H inh: 2; PABP FP inh: 9; PERK inh: 1; eIF4E-4G inh: -2; MLLE-PAM2 inh: 40*

What do the screens show for `CS(=O)(=O)Nc1ccc(C(=O)N2CCc3ccccc3C2)cc1`?
eIF4H inh: 4; PABP FP inh: -2; PERK inh: 2; eIF4E-4G inh: 0; MLLE-PAM2 inh: 2

Results for CCOc1ccccc1NC(=O)CCS(=O)(=O)c1ccc(OC)cc1 ?
eIF4H inh: 8; PABP FP inh: inconclusive; PERK inh: 2; eIF4E-4G inh: 3; MLLE-PAM2 inh: 4
